Article PMC5540273 (PLoS ONE, 2017)
Where “and” joins values, the source holds several entries; their conditions need not be identical. Equal entries are not always repeated. Where two headings read alike, the source gives them in different places.

How the values were obtained:
TAOK2 = details: concentration: 1 μM, replicates: in singlicate; n = 1
TAOK3 = details: concentration: 1 μM, replicates: in singlicate, n = 1
TBK1 = details: concentration: 1 μM, replicates: in singlicate, n = 1
TEC = details: concentration: 1 μM, replicates: in singlicate, n = 1
TESK1 = details: concentration: 1 μM, replicates: in singlicate, n = 1
TGFBR1 = details: concentration: 1 μM, replicates: in singlicate, n = 1
TGFBR2 = details: concentration: 1 μM, replicates: in singlicate, n = 1
TIE1 = details: concentration: 1 μM, replicates: in singlicate, n = 1
TIE2 = system: T1, TIE2; details: concentration: 1 μM, replicates: in singlicate, n = 1
T1 construct: gene TEK

TLK1 = details: concentration: 1 μM, replicates: in singlicate, n = 1
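Note: KINOMEscan kinase panel screen.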

| SMILES | %Inh (TAOK2) | %Inh (TAOK3; 1 µM) | %Inh (TBK1; 1 µM) | %Inh (TEC; 1 µM) | %Inh (TESK1; 1 µM) | %Inh (TGFBR1; 1 µM) | %Inh (TGFBR2; 1 µM) | %Inh (TIE1; 1 µM) | %Inh (TIE2; 1 µM) | %Inh (TLK1; 1 µM) | %Inh (TAOK3) | %Inh (TBK1) | %Inh (TEC) | %Inh (TESK1) | %Inh (TGFBR1) | %Inh (TGFBR2) | %Inh (TIE1) | %Inh (TIE2) | %Inh (TLK1) |
| --- | --- | --- | --- | --- | --- | --- | --- | --- | --- | --- | --- | --- | --- | --- | --- | --- | --- | --- | --- |
| CC(C)(CN)c1nc(-c2ccc(Cl)c(O)c2)c(-c2ccncc2)[nH]1.O=C(O)C(F)(F)F [SB-477794] | 0% | 6% and 0% | 0% and 5% | 13% and 0% | 100% and 56% | 98.8% and 96.2% | 99.2% and 99.6% | 1% and 0% | 3% and 22% | 20% and 11% |  |  |  |  |  |  |  |  |  |
| Cl.Oc1cccc(Nc2ccnc3cc(-c4ccncc4)ccc23)c1 [GW494601] | 0% |  |  |  |  |  |  |  |  |  | 0% | 9% | 1% | 16% | 76% | 99.5% | 50% | 48% | 0% |
| Cc1ccc(NC(=O)c2ccnc(N3CCN(C)CC3)c2)cc1-c1ccc(C(=O)NCC2CC2)cc1 [GW775604] | 13% |  |  |  |  |  |  |  |  |  | 0% | 13% | 0% | 0% | 25% | 0% | 2% | 0% | 0% |
| Cc1cccc(-c2nc(-c3ccc(S(C)(=O)=O)cc3)sc2-c2ccncc2)c1 | 0% |  |  |  |  |  |  |  |  |  | 0% | 0% | 26% | 0% | 16% | 0% | 0% | 0% | 13% |
| CNc1ncnc2[nH]ncc12 [SKF-18355] | 24% |  |  |  |  |  |  |  |  |  | 0% | 30% | 0% | 10% | 47% | 0% | 0% | 2% | 0% |
| Nc1nc(-c2ccc3c(N)n[nH]c3c2)cc(N2CCCC2)n1 [GSK2227430] | 0% |  |  |  |  |  |  |  |  |  | 0% | 18% | 0% | 2% | 0% | 0% | 0% | 0% | 3% |
| COc1ccc(CNC(=O)NC2CCN(c3ccnc(Nc4ccc(OC)cc4)n3)C2)cc1 (centres unmarked) [GSK1379727] | 7% |  |  |  |  |  |  |  |  |  | 0% | 0% | 0% | 16% | 38% | 0% | 17% | 0% | 0% |
| Cn1cc(-c2ccc3c(c2)CCN3C(=O)Cc2ccccc2Cl)c2c(N)ncnc21 [GSK2608885] | 0% |  |  |  |  |  |  |  |  |  | 47% | 14% | 100% | 43% | 8% | 23% | 96% | 97.4% | 29% |
| CC(C)(C)n1cnc2c(N)ncnc21 [SKF-97359] | 0% |  |  |  |  |  |  |  |  |  | 0% | 19% | 0% | 0% | 30% | 0% | 0% | 17% | 67% |
| O=c1cc(N2CCOCC2)nc2n(Cc3cccc(Cl)c3Cl)c(C3CC3)nn12 [GSK2358994] | 0% |  |  |  |  |  |  |  |  |  | 0% | 26% | 13% | 14% | 0% | 10% | 0% | 0% | 25% |
| O=c1cc(N2CCOCC2)nc2n(Cc3cccc(F)c3)ccn12 [GSK2297430] | 0% |  |  |  |  |  |  |  |  |  | 0% | 0% | 0% | 19% | 0% | 13% | 7% | 0% | 6% |
| COc1cc2c(cc1OCCN1CCN(C)CC1)ncc1c3ccc(C#N)cc3[nH]c21 | 13% |  |  |  |  |  |  |  |  |  | 0% | 83% | 0% | 0% | 0% | 0% | 0% | 6% | 37% |
| NS(=O)(=O)c1cccc(-c2ccc3nccc(-c4cccc(S(N)(=O)=O)c4)c3c2)c1 [GW867253] | 31% |  |  |  |  |  |  |  |  |  | 6% | 15% | 0% | 7% | 0% | 0% | 5% | 0% | 3% |
| NCCNS(=O)(=O)c1ccc(-c2ccnc3[nH]ccc23)cc1 [GSK977617] | 0% | 0% and 2% | 27% and 24% |  | 14% and 13% |  |  | 32% and 23% |  | 36% and 13% |  |  | 0% |  | 0% | 0% |  | 0% |  |
| [2H]C([2H])(c1cccc(C(F)(F)F)c1C)n1ccn2c(=O)nc(N3CCOCC3)cc12 [GSK2336394] | 0% |  |  |  |  |  |  |  |  |  | 0% | 10% | 0% | 26% | 5% | 32% | 11% | 0% | 0% |
| Cc1nnc(-c2ccc3ncc(-c4ccc(S(C)=O)cc4)n3c2)o1 (centres unmarked) | 0% |  |  |  |  |  |  |  |  |  | 0% | 15% | 7% | 0% | 9% | 0% | 5% | 6% | 23% |
| Cn1ccc2ncnc(Oc3ccc(NC(=O)Nc4ccncc4)c(Cl)c3)c21 | 0% |  |  |  |  |  |  |  |  |  | 0% | 22% | 0% | 0% | 10% | 0% | 0% | 5% | 0% |
